Binding signal data for 7 sequences are collected here from publication PMC7862700, “An all-to-all approach to the identification of sequence-specific readers for epigenetic DNA modifications on cytosine”.

What all share (test): DAPPL (digital affinity profiling via proximity ligation, sequencing); 10 mM Tris-HCl pH 7.5, 50 mM NaCl, 1 mM DTT, 4% glycerol, room temperature, 30 min; GST-TFs on glutathione beads, 16-mer random dsDNA library, 0.1% formaldehyde crosslink after washing; high values mean tight binding
What all share (details): protein: recombinant; tags: N-terminal GST; dsDNA, one strand shown

One assay concerns the target T1, ERF (Homo sapiens, UniProt P50548 1-548).
T1 sequence: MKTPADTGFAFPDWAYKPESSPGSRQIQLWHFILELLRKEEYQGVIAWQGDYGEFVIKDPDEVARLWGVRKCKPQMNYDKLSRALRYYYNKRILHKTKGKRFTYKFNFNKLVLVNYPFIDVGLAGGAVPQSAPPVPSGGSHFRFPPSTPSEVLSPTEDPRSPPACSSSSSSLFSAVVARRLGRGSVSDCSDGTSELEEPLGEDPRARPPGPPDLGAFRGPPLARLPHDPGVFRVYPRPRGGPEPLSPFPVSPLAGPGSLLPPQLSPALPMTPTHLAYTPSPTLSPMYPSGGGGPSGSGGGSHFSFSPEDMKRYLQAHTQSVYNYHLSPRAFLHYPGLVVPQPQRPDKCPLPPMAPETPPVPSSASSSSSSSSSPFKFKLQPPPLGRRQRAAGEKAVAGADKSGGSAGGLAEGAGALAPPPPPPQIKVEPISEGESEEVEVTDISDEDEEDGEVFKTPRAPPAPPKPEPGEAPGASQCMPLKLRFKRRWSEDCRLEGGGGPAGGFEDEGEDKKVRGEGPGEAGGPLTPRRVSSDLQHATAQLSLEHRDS
The method, boiled down: (§1)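 Pools were built from human transcription factors expressed in yeast as GST fusions, captured on glutathione beads and DNA-barcoded, along with a tag-only sample. Incubation with 200 nmole of a 16-mer random double-stranded DNA library lasted 30 min at room temperature in Tris/NaCl/DTT/glycerol buffer, and was followed by washing, 0.1% formaldehyde crosslinking, proximity ligation, PCR amplification and Illumina NextSeq500 sequencing. Binding signal is the quotient of each hexamer's read frequency for a factor and its frequency for the tag-only sample.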

In another assay the target is T2, ETV3L (Homo sapiens, UniProt Q6ZN32 1-361).
T2 sequence: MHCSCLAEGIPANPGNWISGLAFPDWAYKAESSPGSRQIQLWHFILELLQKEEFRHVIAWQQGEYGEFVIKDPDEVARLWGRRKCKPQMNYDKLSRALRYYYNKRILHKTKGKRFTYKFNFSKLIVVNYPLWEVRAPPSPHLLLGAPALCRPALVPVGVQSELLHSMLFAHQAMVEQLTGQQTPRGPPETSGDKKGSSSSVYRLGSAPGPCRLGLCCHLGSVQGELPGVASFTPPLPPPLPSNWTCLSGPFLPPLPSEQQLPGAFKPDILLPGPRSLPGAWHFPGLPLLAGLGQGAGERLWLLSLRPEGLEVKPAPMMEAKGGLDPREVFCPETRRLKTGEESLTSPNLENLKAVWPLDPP
The method, boiled down: as §1

In a further assay the target is T3, ETS2 (Homo sapiens, UniProt P15036 1-469).
T3 sequence: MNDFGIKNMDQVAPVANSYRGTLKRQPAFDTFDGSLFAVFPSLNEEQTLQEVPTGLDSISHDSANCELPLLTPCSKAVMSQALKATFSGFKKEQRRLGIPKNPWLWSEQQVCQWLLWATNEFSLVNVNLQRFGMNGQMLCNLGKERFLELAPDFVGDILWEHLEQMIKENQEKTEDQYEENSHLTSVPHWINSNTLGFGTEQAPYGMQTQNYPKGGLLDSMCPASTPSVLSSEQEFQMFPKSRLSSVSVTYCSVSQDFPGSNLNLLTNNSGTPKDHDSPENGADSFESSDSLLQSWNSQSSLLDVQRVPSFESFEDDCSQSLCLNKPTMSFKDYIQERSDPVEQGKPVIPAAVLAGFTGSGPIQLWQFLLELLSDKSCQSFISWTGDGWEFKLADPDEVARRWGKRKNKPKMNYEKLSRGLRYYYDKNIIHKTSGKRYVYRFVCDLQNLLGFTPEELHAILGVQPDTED
The procedure, abridged:
as §1

The next assay has as its target T4, SPDEF (Homo sapiens, UniProt O95238 1-335).
T4 sequence: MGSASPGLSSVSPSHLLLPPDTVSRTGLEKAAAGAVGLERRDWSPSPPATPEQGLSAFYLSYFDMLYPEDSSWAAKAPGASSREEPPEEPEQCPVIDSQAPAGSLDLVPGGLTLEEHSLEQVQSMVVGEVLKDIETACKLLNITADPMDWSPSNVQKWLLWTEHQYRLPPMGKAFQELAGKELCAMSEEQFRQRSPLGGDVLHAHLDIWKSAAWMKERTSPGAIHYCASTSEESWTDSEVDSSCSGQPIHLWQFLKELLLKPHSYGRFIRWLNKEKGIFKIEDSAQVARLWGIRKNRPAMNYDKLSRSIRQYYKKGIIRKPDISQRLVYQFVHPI
The method, boiled down: as §1

The target in another assay is T5, ETV7 (Homo sapiens, UniProt Q9Y603 1-341).
T5 sequence: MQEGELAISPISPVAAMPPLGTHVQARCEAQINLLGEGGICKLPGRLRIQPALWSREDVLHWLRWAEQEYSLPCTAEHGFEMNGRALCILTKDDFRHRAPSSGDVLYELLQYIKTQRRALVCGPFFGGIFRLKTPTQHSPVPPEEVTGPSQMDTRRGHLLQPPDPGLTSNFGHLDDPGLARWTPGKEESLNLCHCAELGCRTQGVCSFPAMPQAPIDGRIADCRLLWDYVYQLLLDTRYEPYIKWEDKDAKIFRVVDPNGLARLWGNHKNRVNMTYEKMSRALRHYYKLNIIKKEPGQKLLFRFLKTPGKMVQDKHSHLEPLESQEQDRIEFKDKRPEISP
The procedure, abridged: as §1

In a further assay the target is T6, ELF5 (Homo sapiens, UniProt Q9UKW6-2 1-255).
T6 sequence: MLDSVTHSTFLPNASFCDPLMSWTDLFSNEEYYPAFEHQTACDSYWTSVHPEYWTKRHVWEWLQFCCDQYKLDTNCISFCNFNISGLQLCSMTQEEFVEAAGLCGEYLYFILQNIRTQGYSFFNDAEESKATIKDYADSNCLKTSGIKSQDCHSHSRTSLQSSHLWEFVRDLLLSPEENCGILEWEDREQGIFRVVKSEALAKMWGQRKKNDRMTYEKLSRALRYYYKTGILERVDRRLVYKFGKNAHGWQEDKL
The method, boiled down:
as §1

A further assay concerns the target T7, ETV3 (Homo sapiens, UniProt P41162-2 1-143).
T7 sequence: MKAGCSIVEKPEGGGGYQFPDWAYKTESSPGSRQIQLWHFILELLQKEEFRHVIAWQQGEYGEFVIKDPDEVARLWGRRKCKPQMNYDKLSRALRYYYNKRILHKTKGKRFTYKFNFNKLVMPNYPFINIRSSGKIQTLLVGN
The method, boiled down: as §1

The next assay deals with ETV6 (Homo sapiens, UniProt P41212 1-452). The procedure, abridged:
as §1

Sequence of ETV6 (P41212 whole entry): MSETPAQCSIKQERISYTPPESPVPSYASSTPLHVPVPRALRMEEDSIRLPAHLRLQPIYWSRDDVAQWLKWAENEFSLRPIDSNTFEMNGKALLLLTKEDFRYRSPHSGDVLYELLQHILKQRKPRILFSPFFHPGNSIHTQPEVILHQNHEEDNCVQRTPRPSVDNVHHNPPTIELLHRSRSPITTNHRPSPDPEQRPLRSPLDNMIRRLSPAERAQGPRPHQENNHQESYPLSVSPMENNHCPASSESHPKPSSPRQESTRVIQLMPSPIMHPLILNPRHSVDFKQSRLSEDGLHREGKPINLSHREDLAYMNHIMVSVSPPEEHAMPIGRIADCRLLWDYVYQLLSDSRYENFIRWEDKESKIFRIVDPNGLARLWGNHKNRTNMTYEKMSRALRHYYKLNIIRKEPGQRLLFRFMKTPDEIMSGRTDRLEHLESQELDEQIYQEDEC

As to AAATGG, the binding signal with ERF was 1.49 fold enrichment (6-mer frequency, TF over GST control); with ETV3L, 1.54 fold enrichment (6-mer frequency, TF over GST control); with ETS2, 1.54 fold enrichment (6-mer frequency, TF over GST control); with SPDEF it was 1.41 fold enrichment (6-mer frequency, TF over GST control); with ETV7 it was 1.38 fold enrichment (6-mer frequency, TF over GST control); with ELF5, 1.52 fold enrichment (6-mer frequency, TF over GST control). The binding signal with ETV3 is 1.5 fold enrichment (6-mer frequency, TF over GST control); with ETV6, 1.47 fold enrichment (6-mer frequency, TF over GST control).
Take AACTTC: the binding signal in the assay with ERF is 2.22 fold enrichment (6-mer frequency, TF over GST control); with ETV3L it was 2.51 fold enrichment (6-mer frequency, TF over GST control); with ETS2 it was 2.63 fold enrichment (6-mer frequency, TF over GST control); with SPDEF, 2.21 fold enrichment (6-mer frequency, TF over GST control); with ETV7, 2.3 fold enrichment (6-mer frequency, TF over GST control); in the assay with ELF5, 3.55 fold enrichment (6-mer frequency, TF over GST control). Further, the binding signal with ETV3 is 2.57 fold enrichment (6-mer frequency, TF over GST control); with ETV6 it was 2.76 fold enrichment (6-mer frequency, TF over GST control).
With AAGTGC, the binding signal is 1.22 fold enrichment (6-mer frequency, TF over GST control) with ERF; 1.2 fold enrichment (6-mer frequency, TF over GST control) in the assay with ETV3L; 1.23 fold enrichment (6-mer frequency, TF over GST control) with ETS2; 1.26 fold enrichment (6-mer frequency, TF over GST control) in the assay with SPDEF; 1.32 fold enrichment (6-mer frequency, TF over GST control) with ETV7; 1.29 fold enrichment (6-mer frequency, TF over GST control) with ELF5. The binding signal with ETV3 is 1.39 fold enrichment (6-mer frequency, TF over GST control); in the assay with ETV6 it was 1.36 fold enrichment (6-mer frequency, TF over GST control).
Regarding ATACGG, the binding signal in the assay with ERF was 1.28 fold enrichment (6-mer frequency, TF over GST control); with ETV3L, 1.15 fold enrichment (6-mer frequency, TF over GST control); in the assay with ETS2 it was 1.22 fold enrichment (6-mer frequency, TF over GST control); in the assay with SPDEF it was 1.31 fold enrichment (6-mer frequency, TF over GST control); with ETV7 it was 1 fold enrichment (6-mer frequency, TF over GST control); with ELF5, 1.32 fold enrichment (6-mer frequency, TF over GST control). In addition, the binding signal with ETV3 was 1.31 fold enrichment (6-mer frequency, TF over GST control); in the assay with ETV6 it was 1.18 fold enrichment (6-mer frequency, TF over GST control).
For GATGCG, the binding signal is 1.17 fold enrichment (6-mer frequency, TF over GST control) with ERF; 1.25 fold enrichment (6-mer frequency, TF over GST control) in the assay with ETV3L; 1.2 fold enrichment (6-mer frequency, TF over GST control) in the assay with ETS2; 1.25 fold enrichment (6-mer frequency, TF over GST control) with SPDEF; 1.22 fold enrichment (6-mer frequency, TF over GST control) with ETV7; 1.1 fold enrichment (6-mer frequency, TF over GST control) in the assay with ELF5. Moreover, the binding signal with ETV3 is 1.23 fold enrichment (6-mer frequency, TF over GST control); in the assay with ETV6 it was 1.12 fold enrichment (6-mer frequency, TF over GST control).
Turning to ATCTGT, the binding signal is 1.21 fold enrichment (6-mer frequency, TF over GST control) with ERF; 1.2 fold enrichment (6-mer frequency, TF over GST control) with ETV3L; 1.22 fold enrichment (6-mer frequency, TF over GST control) with ETS2; 1.17 fold enrichment (6-mer frequency, TF over GST control) with SPDEF; 1.21 fold enrichment (6-mer frequency, TF over GST control) in the assay with ETV7; 1.2 fold enrichment (6-mer frequency, TF over GST control) in the assay with ELF5. Besides, the binding signal is 1.11 fold enrichment (6-mer frequency, TF over GST control) with ETV3 and 1.12 fold enrichment (6-mer frequency, TF over GST control) with ETV6.
On to AATAGG, for which the binding signal was 1.21 fold enrichment (6-mer frequency, TF over GST control) in the assay with ERF; 1.12 fold enrichment (6-mer frequency, TF over GST control) with ETV3L; 1.16 fold enrichment (6-mer frequency, TF over GST control) in the assay with ETS2; 1.22 fold enrichment (6-mer frequency, TF over GST control) with SPDEF; 1.27 fold enrichment (6-mer frequency, TF over GST control) in the assay with ETV7; 1.19 fold enrichment (6-mer frequency, TF over GST control) with ELF5. Moreover, the binding signal in the assay with ETV3 is 1.15 fold enrichment (6-mer frequency, TF over GST control); in the assay with ETV6, 1.27 fold enrichment (6-mer frequency, TF over GST control).
